# Hit rate of the full screen: of about 340,000 compounds, about 1,800 (0.53%) were called active.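 Rule for the calls: active = activation over 3 SD above normal in the single-dose calcium agonist read (cut at about 30% in these data); inactive = the rest.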 The sample as a whole holds a higher share of actives than the screen did.
# Target: D(2) dopamine receptor (Homo sapiens) (UniProt P14416)
# Experiment: HTS Assay for Allosteric Agonists of the Human D2 Dopamine Receptor: Primary Screen for Agonists; note: 0% is about no effect
# Conditions: HEK293 T-REx D2 cells, calcium flux agonist mode; at 2 µM; active compounds read high
# In short: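 Agonism scored from kinetic calcium signal (1 read/sec, 180 s) following compound pin transfer, after a 10 s baseline. Cells: HEK293 Trex line expressing inducible D2 receptor coupled to calcium, dye-loaded after overnight culture at 30 C.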
# Chain of D(2) dopamine receptor (Homo sapiens) (P14416 whole entry, looked up): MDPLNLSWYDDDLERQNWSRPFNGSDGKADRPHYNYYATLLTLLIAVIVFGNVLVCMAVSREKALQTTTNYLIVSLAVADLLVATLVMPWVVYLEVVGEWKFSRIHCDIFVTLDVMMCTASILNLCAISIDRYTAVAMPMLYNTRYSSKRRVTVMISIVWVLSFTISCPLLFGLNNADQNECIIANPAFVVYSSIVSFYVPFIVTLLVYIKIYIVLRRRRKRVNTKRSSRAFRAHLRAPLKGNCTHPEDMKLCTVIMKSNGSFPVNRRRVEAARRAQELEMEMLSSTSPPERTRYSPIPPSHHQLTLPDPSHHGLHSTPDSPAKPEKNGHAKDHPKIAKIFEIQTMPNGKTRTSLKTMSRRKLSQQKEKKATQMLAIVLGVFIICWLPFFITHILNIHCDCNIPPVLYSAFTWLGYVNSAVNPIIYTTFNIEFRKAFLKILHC
row,SMILES,activation
1,Cc1ccc(CN2CCN(/N=C/c3ccco3)CC2)c(C)c1,0.881% (inactive)
2,Cc1csc2nc(COC(=O)c3ccccc3NC(=O)c3ccccc3Cl)cc(=O)n12,0.344% (inactive)
3,Fc1ccc(-c2nc(Nc3cccc(Cl)c3)nc3c2COc2ccccc2-3)cc1,-1.77% (inactive)
4,Cc1ccc2ncc(C(=O)Nc3ccc(OC(F)(F)F)cc3)c(=O)n2c1,-0.574% (inactive)
5,COc1ccc(-c2nc3scc(CCNS(=O)(=O)c4cc(F)ccc4OC)n3n2)cc1OC,-1.74% (inactive)
6,CC(Sc1oc(-c2ccco2)nc1S(=O)(=O)c1ccc(Br)cc1)c1ccccc1 (configuration not stated),0.011% (inactive)
7,CCOCCCn1c(SCC(=O)Nc2ccc(CC)cc2)nc2ccccc2c1=O,0.545% (inactive)
8,CC(C)(C)C(=O)OCc1nc(-c2ccc(O)c(O)c2)cs1,73.8% (active)
9,CCOc1ccc(C(=O)N2CCN(CCc3ccccn3)CC2)cc1,0.162% (inactive)
10,Cc1cc(C)cc(NC(=O)CSc2oc(-c3ccccc3)nc2S(=O)(=O)c2ccc(Cl)cc2)c1,-0.364% (inactive)
11,COc1ccc(NC(=O)NC(C)c2c(-n3cccc3)sc(C)c2C)cc1OC (configuration not stated),0.829% (inactive)
12,COc1cccc(-c2ccc3c(c2)S(=O)(=O)c2cccc(C(=O)O)c2C3=O)c1OC,1.73% (inactive)
13,Cc1ccc(NC(=O)Cn2nnc3sc4c(c3c2=O)CCC(C)C4)cc1 (configuration not stated),0.94% (inactive)
14,CCCn1c2ccccc2c2cnn(CC(=O)N3CCCC(C(=O)OCC)C3)c(=O)c21 (configuration not stated),0.474% (inactive)
15,Cc1ccc2[nH]c(=O)c(CN3CCCCC3)c(-c3ccccc3)c2c1,16.6% (inactive)
16,Oc1c(C(c2ccc(F)cc2)N2CCN(Cc3ccccc3)CC2)sc2nc(-c3ccco3)nn12 (configuration not stated),0.375% (inactive)
17,CO/N=C/c1cn(-c2ccc(Cl)cc2)nn1,33.3% (active)
18,O=C(Nc1ccc(F)cc1F)N1CCCN(CCOc2ccccc2)CC1,41.8% (active)
19,Cc1cc(F)ccc1NC1(c2ccccc2)C(=O)c2ccccc2C1=O,-1.91% (inactive)

row,SMILES,activation
1,CCN(CCCNC(=O)c1ccc(Sc2ccc(C)cc2)c(NC(C)=O)c1)c1cccc(C)c1,0.373% (inactive)
2,Cc1cc(C)n2nc(C(=O)N3CCN(Cc4ccc5c(c4)OCO5)CC3)nc2n1,40.9% (active)
3,CCc1cc2c(cc3c(=O)n(CC(=O)NCCc4ccc(OC)c(OC)c4)ncn32)s1,-0.234% (inactive)
4,O=C(c1ccc(Br)o1)N1CCN(CCOc2ccccc2)CC1,67.9% (active)
5,Cc1ccccc1NC(=O)c1cc2c([nH]c1=O)CC(C)(C)CC2=O,0.0984% (inactive)
6,Cc1cc2nc3c(=O)n(Cc4ccccc4)c(=O)[nH]c3nc2cc1N,64.2% (active)
7,CN(C)c1ccc(/C=C2\NC(=S)N(Cc3ccccc3)C2=O)cc1,45.9% (active)
8,CCOC(=O)N1CCN(Cc2nc3cc(NC(C)=O)ccc3n2C)CC1,0.585% (inactive)
9,CS(=O)(=O)N1CCN(CC(=O)NC2CCCC2)CC1,-0.0909% (inactive)
10,Cc1cc(C)cc(NC(=O)Cn2c(=O)c3ccccc3n3nncc23)c1,0.456% (inactive)
11,CCOc1cc2[nH]c(=S)n(CCCN3CCCC3=O)c(=O)c2cc1OCC,-1.56% (inactive)
12,CCSc1nnc2c(n1)OC(c1ccc(OCC(=O)O)cc1)Nc1ccccc1-2 (configuration not stated),-0.918% (inactive)
13,CCc1ccc(CN(Cc2ccco2)C(=O)COc2ccc(Cl)c(C)c2)cc1,3.85% (inactive)
14,CCN(CC)CCC(c1ccc2c(c1)OCO2)c1c(OC)cc(OC)c2c(-c3ccccc3)cc(=O)oc12 (configuration not stated),-1.38% (inactive)
15,Cc1ccccc1Nc1nc(N)nc(CN2CCN(c3ccccn3)CC2)n1,38.5% (active)
16,Cn1nnnc1SCCCNCc1ccc(Cl)cc1,0.973% (inactive)
17,c1cnc(N2CCN(c3ccc4ccccc4n3)CC2)nc1,0.566% (inactive)
18,O=C(NCCCc1ccccc1)C1CCC(=O)N(CCc2ccc(Cl)cc2)C1 (configuration not stated),-1.17% (inactive)
19,O=C1c2cccc3c([N+](=O)[O-])ccc(c23)C(=O)N1CC1CCCO1 (configuration not stated),3% (inactive)

row,SMILES,activation
1,CCOc1ccc(CNC(=O)c2cccc(Nc3nc4ccccc4n4nnnc34)c2)cc1OC,0.495% (inactive)
2,c1ccc(-c2ccc(OCCN3CCOCC3)cc2)cc1,0.22% (inactive)
3,COc1cccc(NC(=O)N(Cc2cn(C)c3ccccc23)C2CCCCCC2)c1,0.628% (inactive)
4,CCC(CC)NC(=O)/C=C/c1cccc([N+](=O)[O-])c1,55.2% (active)
5,O=C(c1c(Cl)cccc1Cl)N1CCN(c2cccc3[nH]ccc23)CC1,41.5% (active)
6,COc1cc(C(CCN2CCN(c3ccccc3)CC2)c2c(OC)cc(OC)c3ccc(=O)oc23)cc(OC)c1OC (configuration not stated),25.6% (inactive)
7,Cc1ccc(S(=O)(=O)c2nc(-c3ccco3)oc2SCC(=O)Nc2ccc(F)cc2)cc1,-0.0829% (inactive)
8,Cc1nc(N2CCN(c3ccccn3)CC2)c2c(C)c(C(=O)Nc3ccc(F)cc3)sc2n1,-0.199% (inactive)
9,CCO[C@@H]1OC(C(=O)NCc2nc3ccccc3[nH]2)=C[C@H](C2CCCCC2)[C@H]1CCCO,-0.239% (inactive)
10,C=CCSc1nc2c(c(=O)[nH]c(=O)n2C)n1Cc1ccccc1,-0.578% (inactive)
11,c1ccc2cc3[nH]c(CN4CCCCC4)nc3cc2c1,39.6% (active)
12,COc1ccccc1OCC(=O)Nc1nnc2n1CCS2,-1.11% (inactive)
13,CCOC(=O)c1c(C)[nH]c(CCC(=O)Nc2ccc(OC)c(OC)c2)c1C,-0.832% (inactive)
14,CC(C)S(=O)(=O)c1oc(-c2ccc(F)cc2)nc1S(=O)(=O)c1ccc(F)cc1,6.9% (inactive)
15,CCOc1cccc(CC(=O)N2CCc3c([nH]c4ccccc34)C2c2ccc(F)cc2)c1OCC (configuration not stated),-0.484% (inactive)
16,CCOc1cc(-c2cc(-c3ccc(NC(C)=O)cc3)nc(N)c2C#N)ccc1O,0.571% (inactive)
17,CC(CCc1ccccc1)NC(=O)c1cnc(Cl)c(Cl)c1 (configuration not stated),-0.256% (inactive)
18,CCN(CC)S(=O)(=O)c1ccc2c(c1)N(CC(=O)NCc1ccccc1)C(=O)CS2,-0.489% (inactive)
19,CCN1CCN(c2ncnc3c2cnn3-c2ccc(C)c(C)c2)CC1,0.887% (inactive)

# — PubChem BioAssay AID485358 (National Center for Advancing Translational Sciences (NCATS), 2010)
